Only some compounds are listed: those with a hit (about 19% of all), similar ones and a draw of the others.
TDP1 cell CPT: qHTS for Inhibitors of human tyrosyl-DNA phosphodiesterase 1 (TDP1): qHTS in cells in presence of CPT; chicken DT40 Tdp1-/-;hTDP1 cells + 20 nM CPT, ATP luminescence, 48 h; Potency, µM (top dose mostly 46.2 µM), inactives show at the highest dose activity change, negative = growth inhibition, usual class: inhibitors; 420,000 tested, 12% active; AID 686979, 2013; also: potency is read from the fitted curve at half-maximal effect; nearly all actives have a fitted effect of over 55% in size
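Chicken DT40 Tdp1-/- cells complemented with human TDP1, 400 cells/well, exposed to compounds plus 20 nM camptothecin for at least 48 h at 37 C; viability read as ATP content by CellTiter-Glo luminescence.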
HT1080 IDH1KD tx: qHTS for induction of synthetic lethality in tumor cells producing 2HG: qHTS for the HT-1080-IDH1KD cell line | 360,000 tested, 2% active | Potency, µM (series often up to 46.1 µM), for inactives: top-dose activity, negative = toxicity, usual class: cytotoxic | AID 686971, 2013 | HT-1080 IDH1 knockdown viability, ATP luminescence, 48 h;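 also: potency is read from the fitted curve at half-maximal effect; 0% = DMSO wells and -100% = cell-free medium wells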
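IDH1KD HT-1080 cells, 750/well, RPMI + 5% FBS; compound pinned after 2 h settling; 48 h, 37 °C; CellTiter-Glo luminescence; % activity normalised to DMSO and no-cell wells; curves fitted, classed by r2 and efficacy.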
IL1B secr inh: qHTS for Inhibitors of Inflammasome Signaling: IL-1-beta AlphaLISA Primary Screen | AID 743279, 2014 | THP-1 LPS/ATP IL-1B secretion, AlphaLISA, 16 h; active compounds read low | activity change, % at 57.5 µM | 360,000 tested, 4.7% active; in the data active = activity change below about -50%; inconclusive = mostly about -30% to -49%
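THP-1 cells pretreated 1 hr with compounds (up to 57.5 uM final), then stimulated with LPS (250 ng/mL final) plus ATP (1.25 mM final); secreted IL-1B measured by AlphaLISA after 16 hr, decreased signal indicating inhibition.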
HT1080-NT tox: qHTS for induction of synthetic lethality in tumor cells producing 2HG: qHTS for the HT-1080-NT fibrosarcoma cell line | HT-1080-NT fibrosarcoma viability, CellTiter-Glo ATP luminescence, 48 h | Potency, µM (series often up to 46.1 µM), for inactives: top-dose activity, negative = less viability, hits mostly cytotoxic | 360,000 tested, 1.6% active;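 also: NT is the 2HG producing partner of a matched IDH1 knockdown line; potency is read from the fitted curve at half-maximal effect; 0% = DMSO-treated cells and -100% = media-only wells without cells; nearly all actives have a fitted effect of over 55% in size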
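Luminescent CellTiter-Glo readout after 48 hours of compound exposure at 37 degrees C defined viability of HT-1080-NT cells. Activity was normalized to DMSO wells and cell-free media wells; concentration-response curves were fitted and assigned curve classes.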
DT40 TDP1 no CPT: qHTS for Inhibitors of human tyrosyl-DNA phosphodiesterase 1 (TDP1): qHTS in cells in absence of CPT | DT40 Tdp1-/- hTDP1 cells, no CPT, ATP luminescence, 48 h | Potency, µM (titrated, usually from 46.2 µM), inactives show at the top dose activity change, negative = growth inhibition, most hits filed as inhibitors | 420,000 tested, 15% active | AID 686978, 2013; also: potency is read from the fitted curve at half-maximal effect; nearly all actives have a fitted effect of over 55% in size
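No-CPT arm: Tdp1-/-;hTDP1 DT40 cells (400/well) plus compounds, incubated ≥48 hr at 37 °C. Readout CellTiter-Glo luminescence.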
* marks the source's active call; other numbers are inactive results; u = inconclusive; x = not tested or not shown; [ ] = remark or other dose. Unless noted, calls follow the shape of the dose curve; as a rule, active = well fitted curve in the direction sought with a large enough effect; inconclusive = small, poorly fitted or top-dose-only effect, or another doubt; inactive = no such curve, though single readings can be large; an effect the other way counts as inactive or inconclusive. Unless noted, % is scaled to controls: 0 for no effect and ±100 for the full control effect.

SMILES	TDP1 cell CPT	HT1080 IDH1KD tx	IL1B secr inh	HT1080-NT tox	DT40 TDP1 no CPT
c1cncc(-c2nc3ccccc3[nH]2)c1	1%	11%	8	16%	-29%
CC1(C(=O)Nc2ccccc2F)CCN1C(=O)Cc1ccc(-c2ccccc2)cc1 (stereo not given)	u	u	4	u	15µM*
Cc1ccc(C)c(S(=O)(=O)N2CCN(C(=O)c3n[nH]c(=O)c4ccccc34)CC2)c1	u	-11%	-4	-11%	u
CCOc1ccc(-n2ccnc2SCC(=O)Nc2ccc3c(c2)OCO3)cc1	4%	x	x	x	-21%
Cc1ccc(Cn2nnc3c(=O)[nH]c(C4CCN(S(=O)(=O)c5cc(C)ccc5C)CC4)nc32)cc1	u	u	-12	u	23µM*
CCOC(=O)[C@]12CCC=C1N(Cc1ccccc1)C(=O)[C@H](CC(=O)NCc1ccc(OC)c(OC)c1)C2	u	-12%	-3	6%	u
CCOc1ccc(NC(=O)c2cccc(NC(=O)c3ccccc3)c2)cc1	u	-20%	-16	-19%	u
COc1ccc(NC(=O)CSc2nnc(-c3ccccc3Cl)n2Cc2ccco2)c(OC)c1	-9%	-20%	u	-1%	-9%
COC(=O)c1ccc(C2c3c(-c4ccccc4O)n[nH]c3C(=O)N2Cc2ccncc2)cc1 (stereo not given)	18µM*	x	x	x	u
S=C(Nc1ccc(Oc2ccccc2)cc1)NC1CCCC1	-1%	1%	-11	-3%	u
Nc1nc(-c2ccc3c(c2)NC(=O)CO3)cs1	u	-13%	-14	-2%	-25%
COC(=O)C1=CCCCC(O)=C1C(=O)OC	-3%	-1%	-3	10%	-3%
COc1cc2ccccc2cc1C(=O)N/N=C/c1cccs1	2.3µM*	4.1µM*	33	u	1.8µM*
N=c1oc2ccc3ccccc3c2cc1-c1nc(-c2ccccc2)cs1	u	19%	22	26%	u
CCCCNC(=O)CSc1nc2cc3c(cc2c(=O)n1Cc1ccco1)OCO3	18µM*	-8%	9	12%	16µM*
CC(C)(C)CC(C)(C)NC(=O)Nc1cccc([N+](=O)[O-])c1	u	u	-21	u	16µM*
Cc1c(C(=O)NCc2ccccc2Cl)sc2nc3n(c(=O)c12)CCCCC3	u	x	x	x	26µM*
N#Cc1ccc(-c2csc(NC3=NCCCCC3)n2)cc1	u	-16%	-26	-18%	u
Cc1nn2c(=O)cc(COC(=O)c3ccc(NC(=O)COc4ccccc4F)cc3)nc2s1	5.8µM*	x	x	x	5.2µM*
CCOc1ccc(CNC(=O)c2cccc(NC(=O)N3CCSc4ncccc43)c2)cc1OC	16µM*	x	x	x	16µM*
c1ccc(-n2c3ccccc3c3ccccc32)cc1	u	-2%	14	19%	u
COc1ccc(-n2ccnc2SCC(=O)NC2CCCC2)cc1	-27%	1%	3	4%	0%
Cc1ccc(NC(=O)ON=C2CCCC2)cc1	u	3%	-28	-3%	-18%
CCc1ccccc1N(c1nc(-c2ccc(OC)c(OC)c2)no1)c1nc(-c2ccc(OC)c(OC)c2)no1	2%	x	x	x	6%
COc1ccc2nc(Nc3nc(CSc4nnnn4-c4ccccc4)cc(=O)[nH]3)nc(C)c2c1	u	8%	17	4%	u
SMILES	TDP1 cell CPT	HT1080 IDH1KD tx	IL1B secr inh	HT1080-NT tox	DT40 TDP1 no CPT
NC(=O)CC(NC(=O)c1ccc(Br)cc1)c1ccc(N2CCC(Br)CC2)c([N+](=O)[O-])c1 (stereo not given)	18µM*	-14%	-26	-12%	12µM*
Cc1ccc(S(=O)(=O)N2C3CC(c4ccccc4)N(S(=O)(=O)c4ccccc4Cl)CC3C(=O)C[C@H]2c2ccccc2)cc1 (stereo not given in full)	-14%	15%	44	13%	-16%
Cc1ccc(-c2nnc(Nc3ccc(S(N)(=O)=O)cc3)c3ccccc23)cc1S(=O)(=O)N1CCCCC1	-18%	x	x	x	0%
CC(=O)c1ccc(NC(=O)c2ccc(-c3nc(COc4ccc(C)cc4)c(C)o3)cc2)cc1	-5%	x	x	x	-8%
COc1ccc(OC)c(-c2csc(NC(=O)Cc3ccccc3OC)n2)c1	-18%	-18%	u	-2%	u
N#Cc1c2c(c(Nc3ccc(F)cc3)n3c1nc1ccccc13)CCCC2	16µM*	-24%	11	-2%	18µM*
CCOc1ccc(CCNC(=O)c2nn(C)c3c2CSc2ccccc2-3)cc1	16µM*	x	x	x	u
CCC1=Nc2cc(C(=O)NCCCOC)ccc2Sc2ccc(Br)cc21	1.3µM*	x	x	x	1.3µM*
CC1(C(=O)Nc2ccc3[nH]ncc3c2)CCN1C(=O)Cc1ccc(-c2ccccc2)cc1 (stereo not given)	16µM*	-22%	u	u	13µM*
COc1ccc(O)c(C(=O)CC(=O)c2cccnc2)c1	u	5%	-24	8%	u
Cc1ccc(N(CC(=O)Nc2cc(C)ccc2C)S(=O)(=O)c2c(C)noc2C)cc1	u	x	x	x	23µM*
COC(=O)[C@]12CCCCC=C1N(CCc1ccc(OC)c(OC)c1)C(=O)[C@H](CC(=O)N1CCC(c3ccccc3)CC1)C2	8.2µM*	u	-1	-19%	8.2µM*
CCOC(=O)c1c(-c2ccccc2)csc1NC(=O)CSc1nnc(C)s1	23µM*	-12%	-30	-11%	u
COc1ccc(Nc2nc(Nc3ccc(OC)cc3OC)nc(N3CCN(C)CC3)n2)c(OC)c1	u	-12%	x	-23%	16µM*

Screening results deposited in PubChem by National Center for Advancing Translational Sciences (NCATS).
